Screening data as filed in PubChem.
Compounds with a hit are over-represented: about 3.1% of the library has one in this group of screens.
Nrf2 inh – blocks Nrf2 signaling; A549 ARE-Fluc reporter, luciferase luminescence, 18-24 h; Potency, µM (top dose mostly 46 µM), usual class: inhibitors; hit rate 2.1% among 360,000; AID 504444; note: nearly all actives have a fitted effect of over 60% in size
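A549 ARE_Fluc cells (5000/well, 5% FBS OPTI-MEM) pre-incubated 2 h, then treated with compounds 18-24 h at 37C/5% CO2 in concentration-response. CellTiter-Fluor viability read first; BugLite luciferase luminescence after 15 min at room temperature gives Nrf2 activity.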
A549 viability – kills or reduces viability of A549 cells in Nrf2 counter-screen; A549 ARE-Fluc cells, CellTiter-Fluor viability, 18-24 h; Potency, µM (doses to about 46 µM), actives largely listed as inhibitors; hit rate 0.16% among 390,000; AID 504648
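A549 ARE_Fluc cells in 5% FBS OPTI-MEM were exposed to compounds in concentration-response for 18-24 h at 37 deg C. Viability was read by CellTiter-Fluor fluorescence (Ex 405/Em 525) after 30 min, before the luciferase read.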
rTrxR1 inhibitor – inhibitors of rat thioredoxin reductase 1 | O89049 | recombinant rTrxR1, NADPH fluorescence consumption, selenite substrate | Potency, µM (doses to about 114 µM), hits mostly inhibitors | hit rate 1% among 390,000; note: nearly all actives have a fitted effect of over 65% in size
Target sequence (O89049 whole entry, looked up): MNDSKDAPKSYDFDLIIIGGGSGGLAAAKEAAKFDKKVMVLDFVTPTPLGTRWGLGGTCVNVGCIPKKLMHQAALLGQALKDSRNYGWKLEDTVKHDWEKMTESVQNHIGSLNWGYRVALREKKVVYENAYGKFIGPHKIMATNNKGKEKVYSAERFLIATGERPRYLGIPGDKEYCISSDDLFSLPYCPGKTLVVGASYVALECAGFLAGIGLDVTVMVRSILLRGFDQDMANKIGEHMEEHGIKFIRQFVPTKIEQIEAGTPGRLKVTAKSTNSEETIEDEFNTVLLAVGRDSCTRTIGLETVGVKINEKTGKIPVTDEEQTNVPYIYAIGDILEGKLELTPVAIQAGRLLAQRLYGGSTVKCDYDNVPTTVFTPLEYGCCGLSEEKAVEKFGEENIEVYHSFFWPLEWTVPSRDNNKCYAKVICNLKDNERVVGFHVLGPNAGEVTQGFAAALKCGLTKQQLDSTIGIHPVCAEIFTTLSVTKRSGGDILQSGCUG
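Rat TrxR1 (90 nM in the dispensed reagent) was pre-reduced with 400 uM NADPH for 5 min at room temperature, then incubated with compound for 15 min. After 400 uM selenite was added, NADPH fluorescence (Ex 340/Em 450 nm) was followed for 8 min.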
Mito fusion yeast – mitochondrial division inhibition or fusion activation | Potency, µM (top dose mostly 46.1 µM), most hits filed as activators | S. cerevisiae fusion-defective mutant growth rescue, CellTiterGlo 48 h | hit rate 0.23% among 320,000 | AID 485298; note: nearly all actives have a fitted effect of over 45% in size
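Growth-rescue viability read-out: after 48 h at the non-permissive 37C in glycerol/ethanol YPEG, yeast mitochondrial fusion mutants are measured by CellTiterGlo luminescence; compounds (23 nl pinned per well) restoring growth score as division inhibitors or fusion activators.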
IDH1 R132H inh – human IDH1 R132H inhibition | O75874 | IDH1-R132H enzyme, NADPH consumption, diaphorase/resazurin fluorescence | Potency, µM (top dose mostly 76.6 µM), hits mostly inhibitors | hit rate 0.093% among 390,000 | AID 602179; note: nearly all actives have a fitted effect of over 65% in size
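IDH1-R132H (0.5 ug/mL) preincubated 30 min with compound, then NADPH (0.016 mM) and alpha-KG (2 mM) added; 80 min at RT, pH 7.5. Remaining NADPH coupled via diaphorase/resazurin to fluorescence (540/590 nm); concentration-response curves normalized to no-enzyme control.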
TrxR1 substrate – rat thioredoxin reductase 1 substrate activity. O89049. purified TrxR1 substrate turnover, NADPH consumption readout. Potency, µM (highest dose often 114 µM). hit rate 0.01% among 390,000; note: nearly all actives have a fitted effect of over 50% in size
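Rat TrxR1, dispensed at 90 nM, was prereduced with 400 uM NADPH (final) for 5 min at ~22 deg C, then incubated with compound 15 min before 400 uM selenite. A first-read NADPH fluorescence drop versus no-compound background flagged substrates.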
Hits are given with their value; i = inactive; ? = inconclusive; nt = not tested or not shown; ! = a repeat was not active; [ ] = another dose, or the depositor's remark. Calls come from the whole dose curve; as a rule, active = well fitted curve in the direction sought with a large enough effect; inconclusive = small, poorly fitted or top-dose-only effect, or another doubt; inactive = no such curve, though single readings can be large; an effect the other way counts as inactive or inconclusive.

SMILES	Nrf2 inh	A549 viability	rTrxR1 inhibitor	Mito fusion yeast	IDH1 R132H inh	TrxR1 substrate
Cc1ccccc1Cn1nc(C)c(NC(=O)c2noc3c2CC(C(C)(C)C)CC3)c1C (centres undefined)	8.2µM	i	i	i	i	i
O=C(COc1ccc(Cl)cc1)Nc1ccc(C(=O)NCc2cccnc2)cc1	20.6µM	i	i	i	i	i
CC1CCN(c2nc(-c3ccco3)c3c(c2C#N)CC(C)(C)OC3)CC1	i	i	8.9µM	i	i	i
CCSc1ncc(Cl)c(C(=O)N(Cc2ccccc2)Cc2ccco2)n1	?	i	i	nt	nt	i
C=C(Cl)COc1ccc2c(CCCC)cc(=O)oc2c1	nt	i	i	i	i	i
CC(=O)N1c2ccc(S(=O)(=O)NCc3ccc(Cl)cc3)cc2CC1C (centres undefined)	nt	i	i	nt	i	i
Cc1ccc(/C=C/C(=O)Nc2cccc3cccnc23)o1	?	i	50µM	i	i	i
Oc1cccc(Nc2nc(NCC3CCCO3)c3ccccc3n2)c1 (centres undefined)	i	i	i	i	i	i
COc1cc(CN2CCN(Cc3ccc([N+](=O)[O-])cc3)CC2)c([N+](=O)[O-])cc1OC	21µM	i	i	i	i	i
C[C@@]12C=Cc3occc3[C@H]1CC[C@]13CC(=O)[C@@H](CC[C@H]12)C3	i	i	?	nt	nt	i
O=C(Nc1cccnc1)c1ccc(-c2ccccc2)cc1	i	i	i	i	i	i
CCOC(=O)/C(=C/c1ccc(OC(=O)c2ccncc2)cc1)C(C)=O	i	i	6.3µM	i	i	i
O=C(NCC1OCCc2ccccc21)c1ccc(NC(=O)c2ccccc2Cl)cc1 (centres undefined)	20.6µM	i	i	i	i	i
Cc1ccccc1CC1(CO)CCCN(C(=O)c2cc(Cl)ccc2F)C1 (centres undefined)	12µM	i	i	?	i	i
O=C(O)CCc1cc(F)c(S(=O)(=O)N2CCN(S(=O)(=O)c3ccc4c(c3)OCCO4)CC2)cc1F	i	i	nt	nt	nt	nt
CC1CCC2C(=O)N(c3ccc(Cc4ccncc4)cc3)C(=O)C2C1 (centres undefined)	10µM	i	i	i	i	i
COc1ccccc1NC(=O)c1c(NCc2sccc2C)sc2c1CCCCC2	nt	i	?	nt	i	i
CC1CCCN(S(=O)(=O)c2ccc([N+](=O)[O-])cc2)C1 (centres undefined)	i	?	i	i	i	i
Cc1ncc(C[n+]2csc(C)c2C)c(N)n1	i	i	i	i	i	i
COC(=O)C1=C(C(=O)OC)[C@]2([C@H]3CCCCN[C@@H](Cc4ccccc4)C(=O)N3Cc3ccccc3)C=C[C@H]1O2	23µM	i	i	nt	i	i
O=S(=O)(NC1CCCC1)c1ccc(S(=O)(=O)N(Cc2cccs2)CC2CCCO2)cc1 (centres undefined)	18µM	i	i	i	i	i
Cc1nnsc1C(=O)Oc1ccc(Cl)cc1	i	i	i	nt	i	i
Cc1cccc(C)c1OCc1cc(C(=O)N(Cc2c(C)nn(C)c2C)C2CC2)no1	23µM	i	i	i	i	i
CNc1cc[n+](C)c2ccccc12	nt	nt	i	nt	nt	i
C=CCC[C@H](Cc1ccc(F)cc1)C(=O)OC[C@@H](NC(=O)[C@@H](CC=C)CC(=O)N(CCO)Cc1ccccc1)C(C)(C)C	3.3µM	6.5µM	i	nt	i	i
SMILES	Nrf2 inh	A549 viability	rTrxR1 inhibitor	Mito fusion yeast	IDH1 R132H inh	TrxR1 substrate
Cc1ccc(-c2csc(NC(=O)c3ccc4c(=O)n5c(nc4c3)CCCCC5)n2)cc1	5.2µM	i	i	i	i	i
NC(=S)N/N=C/c1ccc(-n2nncc2-c2ccc(Cl)cc2)cc1	i	i	i	22.4µM	i	i
CC(C)Cc1ccc(C(C)C(=O)Nc2cccnc2)cc1 (centres undefined)	6.51µM	i	i	i	i	i
O=C(NCc1ccc(Cl)cc1)c1cccnc1	i	i	i	i	i	i
O=C(O)/C=C/C(=O)Nc1ccc(O)cc1	i	i	71µM	i	i	i
N#C/C(=C/c1ccc(N2CCOCC2)o1)c1ccc(Br)cc1	i	i	11µM	i	i	i
COc1cccc(C2c3c(ncn(-c4cccc(F)c4)c3=N)Oc3ccc4ccccc4c32)c1 (centres undefined)	?	i	nt	nt	nt	nt
COc1cc2c(cc1OC)C1O[C@](c3ccsc3)(C2)OC2=C1C(=O)OC1(CCCCC1)C2	nt	nt	nt	i[9.22 µM]	nt	nt
Brc1ccc2ncnc(Nc3ccc(N4CCOCC4)cc3)c2c1	12µM	i	i	i	i	i
COc1ccc(N(CC(=O)NC(C)c2ccccc2)S(=O)(=O)c2c(C)nn(C)c2C)cc1 (centres undefined)	?	i	i	nt	i	i
COc1ccc(C2Nc3ccccc3C(=O)N2Cc2ccco2)cc1COc1ccccc1 (centres undefined)	i	i	nt	nt	nt	nt
C[C@H](NC(=O)N1CCn2c1nc1ccccc12)C(=O)NC1CCCCC1	i	i	i	i	i	i
Cc1noc(C)c1-c1ccc2ncnc(NCc3ccc(Br)cc3)c2c1	i	i	nt	nt	nt	nt
Cc1ccc(C2=Nc3ccccc3N(C(=O)c3ccccc3)C(C)C2)cc1 (centres undefined)	i	i	i	20µM	i	i
O=C1CC(c2ccc(Cl)c([N+](=O)[O-])c2)c2ccc3ccccc3c2N1 (centres undefined)	i	i	i	13µM	i	i
Cc1c(C(=O)N(Cc2ccc(Cl)cc2)C2CCS(=O)(=O)C2)oc2ccccc12 (centres undefined)	?	?	i	14µM	i	i
CCOc1cccc(NCc2cc3c(C(C)(C)C)nn(-c4ccccc4)c3[nH]c2=O)c1	20.6µM	?	i	i	i	i
COc1ccc(CCNC(=O)c2ccc3nc(-c4ccco4)c(-c4ccco4)nc3c2)cc1OC	23.1µM	i	2.51µM	i	i	i
CN(c1ccccc1)S(=O)(=O)c1cccc(NC(=O)CSc2ncn[nH]2)c1	?	i	i	i	i	i
CSc1ncc(Cl)c(C(=O)Nc2ccccc2C)n1	i	i	i	i	i	i
Cc1ccc(NC(=O)CCCN2C(=O)c3cccc4cccc(c34)C2=O)cc1	15µM	?	i	i	i	i
O=C(O)c1cc(C(=O)O)cc(-c2ccc(/C=c3/sc4nc5ccccc5n4c3=O)o2)c1	i	i	i	i	i	i
NCCCCNc1ncnc2ccc(-c3ccc4c(c3)OCO4)cc12	i	i	nt	nt	nt	nt
O=C(O)CCn1c(=O)c2cccn2c2cccnc21	i	i	i	nt	nt	i
O=C(c1[nH]nc2c1CCc1ccccc1-2)N1CCN(Cc2ccc3c(c2)OCO3)CC1	15µM	i	i	i	i	i
CCc1cccc(C)c1Nc1c(-c2ccc(SC)cc2)nc2sccn12	i	i	i	nt	?	i
COc1ccccc1Cn1c(C2CC(=O)N(c3ccccc3OC)C2)nc2ccccc21 (centres undefined)	10.3µM	i	i	nt	i	i
